PubChem BioAssay AID2507 (National Center for Advancing Translational Sciences (NCATS), 2010)
Inconclusive results are not listed. Active and inactive are the calls of the source. Calls follow the shape of the dose curve; as a rule, active = well fitted inhibition curve with a large enough effect; inconclusive = small, poorly fitted or top-dose-only effect, or effect the other way; inactive = flat fitted curve, though single readings scatter.

Assay: Secondary Assay for General miRNAs Modulators and/or Inhibitors/Activators of miR-21: miR-30 Firefly Luciferase Assay
Conditions: HeLa miR-30 FLuc reporter, luminescence, 48 h; series mostly up to 38.3 µM; activity change, negative = inhibition: at the top concentration
Source text: MLSCN Grant: 1 R21 NS059478-01 Assay Provider: Qihong Huang, The Wistar Institute NCGC Assay Overview: MicroRNAs (miRNAs) are endogenously encoded small (~20-25 nucleotides), nonprotein-coding RNAs that are involved in post-transcriptional repression of target messenger RNAs (mRNAs) (Le and Hannon, 2004). Estimated to be involved in the regulation of 30% of all protein-coding mRNAs (Filipowicz et al., 2008), miRNAs play a significant role in many biological processes including cellular differentiation and tissue development (Ghildiyal and Zamore, 2009). […] Compounds active in the miR-21 FLuc assay were clustered using Leadscope and active chemical series were prioritized based on chemical properties, potential for medicinal chemistry optimization, and SAR. Within each chemical series, representative compounds were re-acquired to test for activity in a secondary assay based on the quality of their CRC, efficacy, and potency. The secondary assay to determine if compounds active in the miR-21 FLuc assay were potentially specific for miR-21 and were not general modulators of the miRNA pathway was another cell-based FLuc reporter gene assay, this time targeting miR-30. Compounds found active in both the miR-21 FLuc and miR-30 FLuc assays are not considered miR-21 specific compounds, and may be general miRNA modulators.
NCGC Assay Protocol Summary: Reagents: HeLa cells stably expressing firefly luciferase (FLuc) under the control of a CMV promoter (upstream) and a miR-30 binding sequence directly downstream of the gene. These cells also stably express miR-30. Control compounds used were compound C3 (provided by collaborator), N6-phenyladenosine (MP Biomedicals, 0215379625), and DMSO. Assay Summary: 6uL of HeLa miR-30-FLuc cells in assay buffer (DMEM, Invitrogen #21063-029; 10% FBS, HyClone #SH30071.03) were dispensed at 1000cells/well (1.7 x 10^5 cells/mL) into Greiner solid-white TC-treated 1536-well plates using a Multidrop Combi (Thermo Fisher Scientific). Plates were incubated for one hour at 37 degree Celsius, 95% humidity, 5% CO2. These assay plates were then treated with 23nL of compound or DMSO using a Kalypsys pin tool, which allows for delivery of a 24-point titration of each compound to the assay plate, with a final compound concentration ranging from approximately 40uM to 5pM. Assay plates were then incubated for 48 hours. After incubation, plates were allowed to come to RT for one hour prior to delivery of 3uL of 3X luciferase detection reagent. After a 15 minute incubation to allow for cell lysis, luciferase activity was measured using a ViewLux CCD imager (PerkinElmer), with an average exposure time of 2-12 seconds. Keywords: NIH Roadmap, MLPCN, MLSMR, qHTS, miR-21, miR-30, microRNA, firefly luciferase, FLuc.

Potency, active:
Nc1c(-c2nc(-c3cccs3)no2)nnn1-c1cccc(F)c1 0.283 µM
COc1cccc(NC(=O)CSc2nnc(-c3cccs3)o2)c1 5.65 µM
CC(C)COc1ccc(C(=O)Nc2cc(-c3ccccc3)no2)cc1 2.25 µM
Cc1ccc2c(C)c(C(=O)N(C)C(C)c3ccncn3)oc2c1C (stereo not given) 22.5 µM
Cc1c(-c2nc(-c3ccc(C(F)(F)F)cc3)no2)n(C)oc1=O 0.503 µM
COc1ccc(CNc2nc(-c3ccco3)nn2C(=O)CC(C)C)cc1 11.3 µM
Cc1cc(SCC(=O)Nc2nsc(-c3ccc(C(C)(C)C)cc3)n2)nc2ccccc12 2 µM
COc1nc(Nc2cccc(C(F)(F)F)c2)nc(OC)n1 22.5 µM
CCc1nonc1NC(=O)c1oc2ccc(C)cc2c1C 4.49 µM
CCc1nonc1NC(=O)c1oc2cc(C)c(C)cc2c1C 3.18 µM
COc1ccccc1C(=O)n1nc(-c2ccco2)nc1NCc1ccc(Cl)cc1 7.98 µM
Cc1ccc(-c2nsc(SCC(=O)Nc3ccc4c(c3)OCO4)n2)cc1 11.3 µM
COc1ccc(C(=O)Nc2nnc(C(C)C)s2)cc1OC 7.98 µM
Cc1ccccc1Nc1nc(N)nc(CN(C)c2ccccc2)n1 12.6 µM
CC(=O)Nc1nc2c(C)cc(NC(=O)C3CCCCC3)cc2s1 1.26 µM
COc1cccc(-n2nnc(-c3nc(-c4cccs4)no3)c2N)c1 0.634 µM
O=C(COc1ccccc1F)Nc1ccc(-c2nc3ccccc3s2)cc1 3.18 µM
Cc1cccc(-n2nnc(-c3nc(-c4cccs4)no3)c2N)c1 0.798 µM
CC(=O)c1cnc2nc(SCc3ccccc3)nn2c1C 12.6 µM
Cc1cc(C)c2c(N)c(C(=O)Nc3ccccc3F)sc2n1 1.79 µM
COc1ccc(NC(=O)c2ncn(-c3ccccc3)n2)cc1Cl 14.2 µM
CN(C)c1ccc(CNc2nc(-c3ccco3)nn2S(C)(=O)=O)cc1 2.83 µM
Cn1c(=O)[nH]c2cc(-c3noc(-c4ccc(F)cc4)n3)ccc21 2.52 µM
CC(C)(C)c1ccc(NC(=O)CSc2nnc(-c3n[nH]c4ccccc34)o2)cc1 11.3 µM
CCc1ccc(-n2nnc(-c3nc(-c4cccs4)no3)c2N)cc1 1.42 µM
Cc1cccc(-c2nsc(SCC(=O)Nc3ccc4c(c3)OCO4)n2)c1 22.5 µM
Cc1c(-c2nnc(SCC(=O)Nc3ccccc3F)o2)nnn1-c1ccc(F)cc1 4 µM
c1ccc(CSc2nnc3ccc(-c4cccs4)nn23)nc1 11.3 µM
Cc1cccc(-n2nnc(-c3nc(-c4cccs4)no3)c2N)c1C 0.159 µM
COc1ccc(NC(=O)CSc2nc(SC)ns2)c(OC)c1 5.04 µM
Cc1ccc(Nc2ncnc(N)n2)cc1C 10 µM
Cc1cc(C)cc(NC(=O)CSc2nnc(-c3ccccc3C)o2)c1 11.3 µM
Nc1c(-c2nc(-c3ccccc3Cl)no2)nnn1-c1ccccc1F 0.4 µM

Activity change, negative = inhibition, inactive:
COc1ccc(CNc2n[nH]c(-c3ccco3)n2)cc1OC -23.9%
Cc1cccc(OCc2nnc(SCC(=O)Nc3ccc(N4CCOCC4)cc3)o2)c1 10.4%
Nc1c(C(=O)Nc2ccccc2Br)sc2nc(-c3cccs3)ccc12 9.39%
CCCn1c(=O)c2sccc2n2c(CCCC(=O)Nc3ccc(Oc4ccc(Cl)cc4)cc3)nnc12 19.4%
CCC(Oc1ccccc1F)C(=O)N1CCC(c2nc3ccccc3s2)CC1 (stereo not given) 18.4%
O=C(Nc1nnc(S(=O)(=O)N2CCCC2)s1)c1ccc(F)cc1 -22.3%
COc1ccccc1NC(=O)C/C(C)=N/NC(=O)c1ccccn1 -7.18%
